Source: PubChem BioAssay (several laboratories)
NPR2 activator – GC-B (human) receptor activation. actives 0.11% (n = 370,000). HEK293-GC-B cells, CNP EC30, cGMP TR-FRET; 0% at EC30 CNP, 100% saturating CNP. activation, % at 10 µM. AID 1920062. P20594;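 active = activation at 10 µM reaching about 35% in either raw or pattern-adjusted values, limit read from the data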
GC-A act – GC-A (human) enzyme activation; P16066; HEK293 GC-A cells, cGMP TR-FRET, EC30 ANP; 0% at EC30 ANP, 100% saturating ANP; activation, % at 10 µM; actives 0.14% (n = 370,000); AID 1671463; in the data active = activation above about 40%
PLC-beta3 inh – PLC-beta3 (human) inhibition, primary screen; Purified PLC-beta3, fluorogenic substrate, fluorescence; inhibition, % at 12.2 µM; actives 0.18% (n = 370,000);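 note: 0% = median of compound wells on plate and 100% = full blocker control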
PfM18AAP inh – blocks P. falciparum M18 aspartyl aminopeptidase. recombinant PfM18AAP, H-Glu-NHMec fluorogenic cleavage. actives 1.2% (n = 290,000). inhibition, % at 7.35 µM;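 active = inhibition above the campaign mean inhibition over all tested compounds plus 3 SD, cut at about 28% in these data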;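 note: 0% = plate median of test compound wells and 100% = 2 mM ZnCl2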
PLC-gamma1 inh – PLC-gamma1 (human) inhibition, primary screen; inhibition, % at 12.2 µM; P19174; AID 720700; actives 0.84% (n = 370,000); purified PLC-gamma1, fluorogenic substrate, fluorescence; in the data active = inhibition above about 9.5%
Target sequence (P19174 whole entry, looked up): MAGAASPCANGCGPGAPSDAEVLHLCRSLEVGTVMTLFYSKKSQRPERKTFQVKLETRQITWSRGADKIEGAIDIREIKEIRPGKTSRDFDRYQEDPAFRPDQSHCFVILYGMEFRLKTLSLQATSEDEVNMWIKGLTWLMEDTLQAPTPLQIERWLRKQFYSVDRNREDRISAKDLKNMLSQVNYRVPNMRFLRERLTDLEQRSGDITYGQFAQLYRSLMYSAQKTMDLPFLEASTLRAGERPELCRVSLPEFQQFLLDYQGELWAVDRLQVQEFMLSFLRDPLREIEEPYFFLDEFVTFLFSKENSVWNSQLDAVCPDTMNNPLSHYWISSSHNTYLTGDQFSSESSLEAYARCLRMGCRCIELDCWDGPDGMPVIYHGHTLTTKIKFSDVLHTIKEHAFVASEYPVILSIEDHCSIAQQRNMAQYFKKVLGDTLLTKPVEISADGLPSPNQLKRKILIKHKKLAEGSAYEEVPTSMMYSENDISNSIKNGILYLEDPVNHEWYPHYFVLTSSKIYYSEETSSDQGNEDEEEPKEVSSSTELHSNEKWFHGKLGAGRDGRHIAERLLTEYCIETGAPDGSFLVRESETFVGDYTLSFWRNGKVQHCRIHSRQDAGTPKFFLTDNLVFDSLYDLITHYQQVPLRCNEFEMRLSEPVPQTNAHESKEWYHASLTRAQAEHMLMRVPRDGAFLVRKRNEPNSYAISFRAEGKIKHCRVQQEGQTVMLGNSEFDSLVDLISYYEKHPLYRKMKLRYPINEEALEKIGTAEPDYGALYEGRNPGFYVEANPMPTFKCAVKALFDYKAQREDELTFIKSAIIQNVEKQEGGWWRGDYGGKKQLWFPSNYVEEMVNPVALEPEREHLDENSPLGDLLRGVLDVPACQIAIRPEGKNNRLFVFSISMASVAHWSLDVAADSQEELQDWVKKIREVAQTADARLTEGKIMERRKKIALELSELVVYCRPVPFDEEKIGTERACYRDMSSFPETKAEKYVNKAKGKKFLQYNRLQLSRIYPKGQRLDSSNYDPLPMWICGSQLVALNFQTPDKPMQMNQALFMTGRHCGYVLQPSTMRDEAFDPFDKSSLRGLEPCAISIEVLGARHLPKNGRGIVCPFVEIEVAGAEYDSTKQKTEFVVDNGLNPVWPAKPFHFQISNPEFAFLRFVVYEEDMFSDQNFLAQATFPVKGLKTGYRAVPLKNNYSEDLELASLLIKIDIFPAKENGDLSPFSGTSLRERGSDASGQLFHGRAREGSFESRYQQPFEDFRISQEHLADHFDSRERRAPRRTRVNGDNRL
Rce1 inhib – inhibitors of yeast Ras-converting enzyme; yeast membranes, quenched prenylated peptide cleavage fluorescence; calls only; actives 0.27% (n = 290,000); AID 2563;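 active = fall in fluorescence gain of 50% or more versus controls, with final raw signal at or below 3038400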;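 note: plate controls were neutral control wells for no effect and wells lacking membranes for full effect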
PLCg1 ctr – counter-screen for PLC-beta3 inhibitors: inhibitors of human PLC-gamma1; shares compounds with PLC-gamma1 inh; purified PLC-gamma1, fluorogenic substrate, fluorescence; inhibition, % at 12.3 µM; actives 3.1% (n = 3,300); AID 743258; in the data active = inhibition above about 9.5%
PLCbeta3 conf – confirmation of human PLC-beta3 inhibitors; shares compounds with PLC-gamma1 inh; purified PLC-beta3, fluorogenic substrate fluorescence; inhibition, % at 12.3 µM; actives 1% (n = 3,300); AID 743261
* hit, by the source's call; i = inactive; nt = not tested or not shown. A selection: hits, their analogues and other compounds. The true share with any hit is near 2.2%. Cut-off read from the data, not from the text of the source, unless noted: active = inhibition above about 11%; inactive = the rest.

SMILES	NPR2 activator	GC-A act	PLC-beta3 inh	PfM18AAP inh	PLC-gamma1 inh	Rce1 inhib	PLCg1 ctr	PLCbeta3 conf
COc1cccc(CCNC(=O)CCc2nc(-c3ccccc3F)no2)c1	-4.6	-0.6	0.3	nt	-1.7	nt	nt	nt
C/C(=N/NC(=O)CSc1nnc(SCc2ccc(C)cc2)s1)c1cccc(O)c1	-2.4	-3.4	-5.1	nt	0.0	nt	nt	nt
COc1ccc(CN(CCN2CCOCC2)C(=O)c2cc(Cl)ccc2F)cc1OC	-7.0	3.1	6.2	nt	0.7	nt	nt	nt
Cc1ccccc1CN1CCCCC(NC(=O)c2ccc(Br)cc2)C1=O (stereo not drawn)	-3.2	3.4	0.2	nt	2.3	nt	nt	nt
O=C(c1cc2ccccc2oc1=O)N1CCCC1	6.4	-1.2	3.5	-8.4	14.6*	i	-5.7	-11.1
O=C(CCN=C1NS(=O)(=O)c2ccccc21)OCC(=O)c1ccccc1	-12.3	1.3	-7.9	nt	-2.7	i	nt	nt
COc1ccc(NC(=O)Cn2nnc(C(=O)Nc3ccc(F)c(Cl)c3)c2N)cc1OC	1.1	9.4	-3.0	-3.2	0.1	i	nt	nt
Cc1cccc(NS(=O)(=O)c2ccc(NC(=O)N3CCCCC3)cc2)c1	1.2	-4.1	-15.7	0.2	4.6	i	nt	nt
COc1ccc(NC(=O)c2cc(-c3cc(Cl)ccc3OC)n[nH]2)c(OC)c1	24.6	38.3	4.7	nt	12.3*	nt	-7.6	-9.3
O=C1c2cccc3c(N4CCOCC4)c([N+](=O)[O-])cc(c23)C(=O)N1c1cccc2ccccc12	4.2	-0.6	-0.6	1.2	-4.5	i	nt	nt
CC(CCc1ccccc1)NC(=O)c1cccs1 (stereo not drawn)	0.1	1.5	11.9*	0.0	4.3	i	-2.1	1.1
O=C(COc1ccccc1)NS(=O)(=O)c1ccccc1	3.6	3.2	-0.8	1.8	10.0*	nt	-6.8	-1.0
CC[C@@]1(c2ccc(C)cc2)C(=O)N(C(=O)OC)N1C(=O)OC	-14.6	-26.7	1.5	nt	1.5	nt	nt	nt
COC(=O)C[C@@H]1CC[C@@H]2[C@@H](COc3ccc(NC(=O)Nc4cccc(Cl)c4)cc3C(=O)N2C)O1	11.0	2.5	0.4	nt	1.6	nt	nt	nt
CC(C)(C)c1ccc(/C=N/OCC(=O)NCc2ccc(F)cc2)cc1	-6.2	-6.3	1.8	0.9	12.5*	i	-9.5	-6.4
Clc1ccc(-c2c[n+](Cc3ccc(Cl)cc3Cl)c3n2CCCCC3)cc1	3.3	1.6	5.6	-0.1	11.1*	i	-2.2	-0.2
CCOc1ccccc1NC(=O)Nc1ccncc1	-3.2	-3.7	7.3	2.1	9.8*	i	-4.8	0.5
N#Cc1ccc(/C=C2\CC3(OC(=O)c4cccc(F)c4)CCCN2C3)cc1 (stereo not drawn)	-5.3	-2.2	4.8	nt	2.5	nt	nt	nt
Cc1ccc(N2C(=O)c3cccc4c(N5CCN(C)CC5)ccc(c34)C2=O)c2cccnc12	nt	nt	nt	6.3	nt	i	nt	nt
CC1(C(=O)NCc2cccc(C(F)(F)F)c2)CCN1Cc1ccc(-c2ccccc2)o1 (stereo not drawn)	-2.3	-4.4	-0.7	nt	9.6*	nt	-0.9	-2.3
O=C(/C=N/O)Nc1ccc(F)cc1	0.2	-9.0	5.7	-1.1	9.5*	i	-5.9	-1.6
CCC(=O)NCCc1c[nH]c2ccccc12	-0.6	2.5	3.6	-18.7	4.2	i	nt	nt
Cc1cccc(Oc2ccc(C(=O)NC3CCSC3=O)cn2)c1C (stereo not drawn)	-3.3	-2.0	15.2*	-3.7	3.7	i	-1.1	-0.1
c1ccc(Cn2ncc3c(N4CCN(c5ccccc5)CC4)ncnc32)cc1	11.9	4.2	0.6	nt	10.8*	nt	-5.8	-4.6
